A selection: hits, their analogues and other compounds. The true share with any hit is near 14%.
USP28 block: inhibitors of human USP28 deubiquitinase; 47,000 compounds, 3% hits; AID 1645857; Q96RU2; inhibition, % at 25 µM; purified USP28, Ub-rhodamine cleavage fluorescence, 30 min
USP10 block: blocks human USP10 ubiquitin-rhodamine cleavage; purified USP10, Ub-rhodamine fluorescence, 60 min; inhibition, % at 20 µM; 47,000 compounds, 1.1% hits
USP17 block: blocks human USP17 ubiquitin-rhodamine cleavage; purified USP17, Ub-rhodamine cleavage fluorescence, 3 h; A8MUK1; AID 1645855; inhibition, % at 50 µM; 47,000 compounds, 6.5% hits
USP8 inh: human USP8 deubiquitinase inhibition. AID 1645853. 47,000 compounds, 4.2% hits. P40818. purified USP8, Ub-rhodamine cleavage fluorescence, 30 min. inhibition, % at 20 µM
USP30 inh: human USP30 deubiquitinase inhibition; 47,000 compounds, 5.3% hits; Q70CQ3; purified USP30, Ub-rhodamine cleavage fluorescence; inhibition, % at 25 µM
Target sequence (Q70CQ3 whole entry, looked up): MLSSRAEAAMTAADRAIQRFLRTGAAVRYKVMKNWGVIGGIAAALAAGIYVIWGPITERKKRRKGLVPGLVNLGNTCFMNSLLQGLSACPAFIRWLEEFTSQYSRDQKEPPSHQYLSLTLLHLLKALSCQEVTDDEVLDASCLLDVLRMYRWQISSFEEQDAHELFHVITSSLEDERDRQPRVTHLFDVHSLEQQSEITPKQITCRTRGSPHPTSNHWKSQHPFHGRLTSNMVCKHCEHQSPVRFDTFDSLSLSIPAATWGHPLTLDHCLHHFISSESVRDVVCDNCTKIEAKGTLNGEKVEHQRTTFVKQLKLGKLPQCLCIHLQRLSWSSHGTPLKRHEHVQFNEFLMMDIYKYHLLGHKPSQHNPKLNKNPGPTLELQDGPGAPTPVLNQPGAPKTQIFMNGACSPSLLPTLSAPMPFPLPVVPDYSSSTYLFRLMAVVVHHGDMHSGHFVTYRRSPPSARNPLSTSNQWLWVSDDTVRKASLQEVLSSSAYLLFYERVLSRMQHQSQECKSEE
Each line names hits and unclear results; the compound was inactive in the other large screens. No stated cut-off is given here; in the data, active means inhibition above about 30%; inactive means the rest.

COCCn1ccc2nc(C)c(C(=O)Nc3ccc4c(c3)OCCO4)cc2c1=O	USP17 block 51, USP30 inh 36
Fc1ccc(CSc2nnc(-c3ccccn3)n2Cc2ccco2)cc1	USP28 block 56
CCCn1c(=N)n(CC(C)O)c2ccccc21 (centres undefined)	none
O=C(NCc1ccc2c(c1)OCO2)c1c(O)c2cnn(Cc3ccccc3)c2[nH]c1=O	USP8 inh 57
Cc1cc(OCC(=O)NC2CCCc3ccccc32)c(C(C)C)cc1Cl (centres undefined)	none
CCn1nnc2c1CCN(C(=O)c1oc3ccccc3c1C)C2COC (centres undefined)	none
CN(C)c1ccc(-c2noc(C(=O)NCc3ccncc3)n2)cc1	USP30 inh 31
O=C(NCc1ccc(F)cc1)c1cc(OCc2ccccc2)nc2ccccc12	USP30 inh 31
COc1cccc(C(=O)COC(=O)c2cc(=O)[nH]c3ccccc23)c1	USP17 block 37
Cc1ccc(C2=NCCNC3=C2C(c2ccccc2F)N(c2ccccc2)C3=O)cc1 (centres undefined)	USP30 inh 36
Cc1ncc(-c2nccnc2C2CCN(C(=O)c3n[nH]c4ccccc34)CC2)n1C	none
O=C(Nc1cccc(S(=O)(=O)N2CCCC2)c1)c1ccc(N2CCOCC2)c([N+](=O)[O-])c1	USP28 block 41
O=C(Cn1c(=O)[nH]c2c(-c3ccccc3)c[nH]c2c1=O)NCc1ccccc1Cl	USP8 inh 41
CC(C)N1CCc2c(sc3c2C(=O)NC(c2ccc(O)cc2)N3)C1 (centres undefined)	none (no result: USP28 block, USP30 inh)
O=C(Oc1ccc(-c2csnn2)cc1)C1CC1	none (no result: USP17 block)
O=C(Nc1ccc(F)cc1)Nc1cccnc1	none
CCN1C(=O)COc2cc(-c3noc(C(=O)NCc4ccccn4)n3)ccc21	none
CCN1C(=O)c2cccnc2Sc2cc(NC(=O)CCc3cccc(OC)c3)ccc21	USP28 block 44
Cc1nc(-c2ccc3c(c2)OCCCO3)cs1	none
O=C(NCc1cc(F)cc(F)c1)c1c(O)c2cnn(Cc3ccccc3)c2[nH]c1=O	none
CCOc1c(CC)cnc2c1c(=O)n(CC(=O)NCc1ccc(F)cc1)c(=O)n2C	none
O=C(NCCc1ccccc1)c1ccccc1-c1ccccc1C(=O)NCCc1ccccc1	USP30 inh 32
Cc1ccc(-n2cc(C(=O)NCc3cccnc3)nn2)cc1C	USP30 inh 66 (no result: USP17 block)
COc1ccc(-c2cn3c(-c4ccccc4)c(-c4ccccc4)nc3n2-c2ccccc2)cc1	USP17 block 47.7, USP8 inh 80.4, USP30 inh 37.1
CCn1nnc2c1CCN(C(=O)c1sccc1C)C2COC (centres undefined)	none (no result: USP17 block)
Cc1cc(C)cc(NC(=O)c2ccc(CSc3ncnc4nc[nH]c34)cc2)c1	none
Cc1nn(-c2nc3ccccc3n2C)c2c1C(c1ccsc1)CC(=O)N2 (centres undefined)	none
O=C(NCc1ccc(F)cc1F)c1c(O)c2cnn(-c3ccc(F)cc3)c2[nH]c1=O	none
Cc1c(C2CCCN(C(=O)c3ccn(C)n3)C2)n2c(nc1=O)CCC2 (centres undefined)	USP8 inh 36, USP30 inh 37
COc1ccc(-c2noc(C3CCCN3C(=O)Nc3cccc(C)c3)n2)cc1 (centres undefined)	none
O=C(CC1C(=O)Nc2nc(-c3ccccc3)nn21)Nc1ccccc1 (centres undefined)	none
Cc1cc(O)cc2c1C(=O)c1c(O)ccc(O)c1C2=O	none
Cc1ccccc1NC(=O)c1ccn(COc2ccc(Cl)cc2)n1	USP28 block 59
CCOC(=O)N1CCN(CC(O)Cn2cnc3c2c(=O)n(C)c(=O)n3C)CC1 (centres undefined)	none
Cc1ccc(NC(=O)c2nnn(-c3ccccc3)n2)cc1	none
CCCc1nc2sc3c(NCCCN4CCOCC4)ncnc3c2c2c1CCC2	USP28 block 84
c1ccc(-c2cc(-c3nnc4c5ccccc5cnn34)[nH]n2)cc1	USP17 block 47
COc1ccc2c(c1)C[C@@H](c1cccnc1)N[C@H]2c1cccnc1	USP8 inh 41
COc1cc(-n2c(=O)c3ccccc3n(CC(=O)NCC3CCCO3)c2=O)cc(OC)c1OC (centres undefined)	none
COc1ccc(-c2noc([C@@H]3C[C@H](NC(=O)Nc4ccc(C)cc4)CN3C)n2)cc1	USP30 inh 42

Source: PubChem
